Drawing on PubChem BioAssay (NCI), this text covers growth inhibition for eight compounds.

Test [1] in a line: NCI Yeast Anticancer Drug Screen. Data for the rad50 strain (AID 155).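 Further: 0% = growth of vehicle-only cultures of the same strain.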 The note with it: S. cerevisiae rad50 strain growth inhibition, stronger effect = higher value. The method in brief: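 Genetically altered yeast (DNA repair pathway); compound treatment; growth inhibition vs vehicle ctrl.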
Test [2] in a line: NCI Yeast Anticancer Drug Screen. Data for the mec2-1 strain (AID 157). The note with it: S. cerevisiae mec2-1 strain, stronger effect = higher value. The method in brief:
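Growth inhibition is read against vehicle-treated controls after compound exposure of the mec2-1 yeast strain, which is defective in DNA damage repair or cell cycle control.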

A short description of test [3]: NCI Yeast Anticancer Drug Screen. Data for the sgs1 mgt1 strain (AID 161).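 Further: 0% = growth of cultures given vehicle only.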 The note with it: S. cerevisiae sgs1 mgt1 strain, stronger effect = higher value. The method in brief:
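This yeast growth screen uses a strain with defined DNA-repair lesions; compound-treated growth is compared with vehicle-treated growth.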

Test [4] can be described thus: NCI Yeast Anticancer Drug Screen. Data for the cln2 rad14 strain (AID 165).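 Further: 0% = growth equal to vehicle treated cultures.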 The note with it: S. cerevisiae cln2 rad14 strain, stronger effect = higher value. The method in brief: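 Growth inhibition, relative to vehicle-treated controls, is the read-out. The test organism is a yeast strain with defined genetic alterations, cln2 rad14.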
A short description of test [5]: NCI Yeast Anticancer Drug Screen. Data for the bub3 strain (AID 167). The settings on record: S. cerevisiae bub3 mutant strain, stronger effect = higher value. An outline of the steps: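 Yeast carrying a defined mutation is treated with each compound, and growth is compared with that of vehicle-exposed cells to give inhibition.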
A short description of test [6]: NCI Yeast Anticancer Drug Screen. Data for the wt2 strain (AID 169).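 Further: 0% = growth of vehicle-treated yeast cultures.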 The note with it: S. cerevisiae wt2 strain growth inhibition, stronger effect = higher value. The method in brief:
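Compound exposure of yeast; growth compared with vehicle controls; inhibition reported.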

Test [7] in a line: NCI Yeast Anticancer Drug Screen. Data for the mlh1 rad18 strain (AID 175). The settings on record: S. cerevisiae mlh1 rad18 strain growth inhibition, stronger effect = higher value. An outline of the steps: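 Cells of a genetically altered yeast strain, deficient in DNA damage repair, were treated with compound. Their growth was then compared with that of vehicle-treated cultures to give inhibition.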

Where [8] appears, read: at 5.0 µM (retest, dose inferred, filed as 0.5).
Setting [9] is: at 50.0 µM (retest, dose inferred, filed as 5.0).

“And” between values parts separate entries of the source, which are not always exact repeats. Equal values may be shown once. This is part of a sample that, as a whole, favours compounds with a hit. Of some 79,000 tested, about 15% had one in any assay. More than one record can exist for a structure, and the calls need not agree. The source made the active and inactive calls. No stated cut-off is given here; in the data, active means growth inhibition above about 70%; inactive means the rest.

For the compound `OC(CF)(c1ccc(Cl)cc1)c1ccc(Cl)cc1`, the growth inhibition in test [1] (setting [8]) was 37% (inactive); in test [1] (setting [9]), 74% (active); in test [1] (at 50.0 µM) it was 90.3% (active); in test [2] (setting [8]) it was 24% (inactive); in test [2] (setting [9]) it was 75% (active); in test [2] (at 50.0 µM), 92.5% (active). Moreover, the growth inhibition is 6% (inactive) in test [3] (setting [8]); 91% (active) in test [3] (setting [9]); 92.8% (active) in test [3] (at 50.0 µM); 39% (inactive) in test [4] (setting [8]); 97% (active) in test [4] (setting [9]); 91.4% (active) in test [4] (at 50.0 µM). Besides, the growth inhibition was 1% (inactive) in test [5] (setting [8]); 91% (active) in test [5] (setting [9]); 91% (active) in test [5] (at 50.0 µM); 16% (inactive) in test [6] (at 1.2 µM); 16% (inactive) in test [6] (at 3.7 µM); 17% (inactive) in test [6] (at 11.0 µM). Also, the growth inhibition in test [6] (at 33.0 µM) was 93% (active); in test [6] (at 100.0 µM), 99% (active); in test [7] (setting [8]) it was 39% (inactive); in test [7] (setting [9]), 75% (active); in test [7] (at 50.0 µM), 89% (active).

For the compound `N#CNC1=NCOCN1`, the growth inhibition was -3% (inactive) in test [1] (setting [8]); 6% (inactive) in test [1] (setting [9]); -1.6% (inactive) and 21.8% (inactive) in test [1] (at 50.0 µM); 2% (inactive) in test [2] (setting [8]); 10% (inactive) in test [2] (setting [9]); 22.4% (inactive) and 1.35% (inactive) in test [2] (at 50.0 µM). The growth inhibition in test [3] (setting [8]) is 2% (inactive); in test [3] (setting [9]), -9% (inactive); in test [3] (at 50.0 µM), 13.8% (inactive) and 8.55% (inactive); in test [4] (setting [8]), 4% (inactive); in test [4] (setting [9]), 11% (inactive); in test [4] (at 50.0 µM), 13.3% (inactive) and 18.8% (inactive). Moreover, the growth inhibition in test [5] (setting [8]) was -12% (inactive); in test [5] (setting [9]), -3% (inactive); in test [5] (at 50.0 µM) it was 10.1% (inactive) and -8.85% (inactive).

Turning to `Cc1nc2cc(Cl)ccc2n1-c1ccccc1`, the growth inhibition is 39% (inactive) in test [1] (setting [8]); 92% (active) in test [1] (setting [9]); 66.9% (inactive) in test [1] (at 50.0 µM); 38% (inactive) in test [2] (setting [8]); 98% (active) in test [2] (setting [9]); 17% (inactive) in test [2] (at 50.0 µM). The growth inhibition in test [3] (setting [8]) was -7% (inactive); in test [3] (setting [9]), 94% (active); in test [3] (at 50.0 µM) it was 77.2% (active); in test [4] (setting [8]), 32% (inactive); in test [4] (setting [9]), 99% (active); in test [4] (at 50.0 µM), 44% (inactive). Further, the growth inhibition is 4% (inactive) in test [5] (setting [8]); 97% (active) in test [5] (setting [9]); 76.5% (active) in test [5] (at 50.0 µM); 7% (inactive) in test [6] (at 1.2 µM); 11% (inactive) in test [6] (at 3.7 µM); 9% (inactive) in test [6] (at 11.0 µM). The growth inhibition was 37% (inactive) in test [6] (at 33.0 µM); 96% (active) in test [6] (at 100.0 µM); 36% (inactive) in test [7] (setting [8]); 85% (active) in test [7] (setting [9]); 60.2% (inactive) in test [7] (at 50.0 µM).

Turning to `COc1cccc(-c2nnc(-c3ccccc3)o2)c1`, the growth inhibition was 32% (inactive) and 33% (inactive) in test [1] (setting [8]); 36% (inactive) and 55% (inactive) in test [1] (setting [9]); 29.4% (inactive) and 89.1% (active) in test [1] (at 50.0 µM); 36% (inactive) and 45% (inactive) in test [2] (setting [8]); 40% (inactive) and 55% (inactive) in test [2] (setting [9]); 16.4% (inactive) and 85.8% (active) in test [2] (at 50.0 µM). For the same compound, the growth inhibition in test [3] (setting [8]) was -1% (inactive) and 11% (inactive); in test [3] (setting [9]) it was 52% (inactive) and 99% (active); in test [3] (at 50.0 µM) it was 33.5% (inactive) and 89.4% (active); in test [4] (setting [8]), 73% (active) and 21% (inactive); in test [4] (setting [9]), 18% (inactive) and 98% (active); in test [4] (at 50.0 µM), 32.5% (inactive) and 80.2% (active). In addition, the growth inhibition in test [5] (setting [8]) is 30% (inactive) and 13% (inactive); in test [5] (setting [9]), 85% (active) and 98% (active); in test [5] (at 50.0 µM), 71% (active) and 15.5% (inactive); in test [6] (at 1.2 µM) it was 20% (inactive); in test [6] (at 3.7 µM) it was 7% (inactive); in test [6] (at 11.0 µM), 4% (inactive). The growth inhibition in test [6] (at 33.0 µM) is 46% (inactive); in test [6] (at 100.0 µM), 97% (active); in test [7] (setting [8]), 30% (inactive) and 34% (inactive); in test [7] (setting [9]), 44% (inactive) and 54% (inactive); in test [7] (at 50.0 µM) it was 16.9% (inactive) and 84.1% (active).

Take `c1ccc2nc3c(ccc4ccccc43)cc2c1`: the growth inhibition in test [1] (setting [8]) is 22% (inactive); in test [1] (setting [9]), 31% (inactive); in test [1] (at 50.0 µM), 86% (active); in test [2] (setting [8]) it was 41% (inactive); in test [2] (setting [9]), 45% (inactive); in test [2] (at 50.0 µM), 75.9% (active). Besides, the growth inhibition in test [3] (setting [8]) was -17% (inactive); in test [3] (setting [9]), 94% (active); in test [3] (at 50.0 µM), 84.5% (active); in test [4] (setting [8]), 5% (inactive); in test [4] (setting [9]), 91% (active); in test [4] (at 50.0 µM), 68.7% (inactive). Further, the growth inhibition in test [5] (setting [8]) was 0% (inactive); in test [5] (setting [9]), 99% (active); in test [5] (at 50.0 µM), 84% (active); in test [6] (at 1.2 µM), 18% (inactive); in test [6] (at 3.7 µM), 16% (inactive); in test [6] (at 11.0 µM), 64% (inactive). Further, the growth inhibition in test [6] (at 33.0 µM) is 94% (active); in test [6] (at 100.0 µM) it was 89% (active); in test [7] (setting [8]), 20% (inactive); in test [7] (setting [9]) it was 49% (inactive); in test [7] (at 50.0 µM) it was 83% (active).

Regarding `Cc1c2ccccc2c(C=O)c2ccccc12`, the growth inhibition in test [1] (setting [8]) is 40% (inactive); in test [1] (setting [9]) it was 96% (active); in test [1] (at 50.0 µM), 86.2% (active); in test [2] (setting [8]), 44% (inactive); in test [2] (setting [9]), 99% (active); in test [2] (at 50.0 µM) it was 89% (active). Moreover, the growth inhibition in test [3] (setting [8]) was -13% (inactive); in test [3] (setting [9]), 57% (inactive); in test [3] (at 50.0 µM), 91.2% (active); in test [4] (setting [8]), 50% (inactive); in test [4] (setting [9]), 59% (inactive); in test [4] (at 50.0 µM) it was 88.2% (active). Further, the growth inhibition was 2% (inactive) in test [5] (setting [8]); 67% (inactive) in test [5] (setting [9]); 88.5% (active) in test [5] (at 50.0 µM); -11% (inactive) in test [6] (at 1.2 µM); -16% (inactive) in test [6] (at 3.7 µM); -4% (inactive) in test [6] (at 11.0 µM). The growth inhibition in test [6] (at 33.0 µM) is 23% (inactive); in test [6] (at 100.0 µM), 93% (active); in test [7] (setting [8]), 40% (inactive); in test [7] (setting [9]), 99% (active); in test [7] (at 50.0 µM), 87.4% (active).

Turning to `CC(=O)Nc1ccc(S(=O)(=O)N(CCO)CCO)cc1`, the growth inhibition is -2% (inactive) in test [1] (setting [8]); -4% (inactive) in test [1] (setting [9]); 15.2% (inactive) in test [1] (at 50.0 µM); -12% (inactive) in test [2] (setting [8]); -5% (inactive) in test [2] (setting [9]); 98.5% (active) in test [2] (at 50.0 µM). Also, the growth inhibition was -12% (inactive) in test [3] (setting [8]); -4% (inactive) in test [3] (setting [9]); 40.5% (inactive) in test [3] (at 50.0 µM); 0% (inactive) in test [4] (setting [8]); 1% (inactive) in test [4] (setting [9]); 57% (inactive) in test [4] (at 50.0 µM). Also, the figures for the growth inhibition in test [5] (setting [8]), in test [5] (setting [9]) and in test [5] (at 50.0 µM) were -7% (inactive), 1% (inactive) and 80.7% (active), respectively.

Consider `O=C(NN1CCOC1=O)OCCCl`, for which the growth inhibition is -2% (inactive) in test [1] (setting [8]); 2% (inactive) in test [1] (setting [9]); 24.7% (inactive) in test [1] (at 50.0 µM); -1% (inactive) in test [2] (setting [8]); -6% (inactive) in test [2] (setting [9]); 18.7% (inactive) in test [2] (at 50.0 µM). The growth inhibition in test [3] (setting [8]) is -8% (inactive); in test [3] (setting [9]), -7% (inactive); in test [3] (at 50.0 µM), 34.6% (inactive); in test [4] (setting [8]), 9% (inactive); in test [4] (setting [9]), 0% (inactive); in test [4] (at 50.0 µM) it was 24.6% (inactive). The growth inhibition was 6% (inactive) in test [5] (setting [8]), 2% (inactive) in test [5] (setting [9]) and -16.1% (inactive) in test [5] (at 50.0 µM).
